Screening data (PubChem)
G9a block: inhibitors of human histone lysine methyltransferase G9a; 350,000 compounds, 8.8% hits; Potency, µM (top dose mostly 102 µM), for the others: at the highest dose activity, negative = inhibition, most hits filed as inhibitors; Q96KQ7; AID 504332; G9a H3K9 monomethylation, AlphaScreen, 2 h; further: on the % scale 0 is the no-effect control and ±100 the full control effect; nearly all actives have a fitted effect of over 75% in size
Target sequence (Q96KQ7 913-1193 limits assumed): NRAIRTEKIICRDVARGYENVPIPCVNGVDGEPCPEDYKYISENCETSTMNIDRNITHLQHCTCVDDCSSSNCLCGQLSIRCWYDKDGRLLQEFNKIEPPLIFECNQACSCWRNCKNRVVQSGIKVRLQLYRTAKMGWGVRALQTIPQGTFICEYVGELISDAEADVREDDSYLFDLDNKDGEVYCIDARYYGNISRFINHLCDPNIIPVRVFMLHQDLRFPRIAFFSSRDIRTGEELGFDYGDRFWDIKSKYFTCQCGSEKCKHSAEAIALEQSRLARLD
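Step 1: enzyme (final 20 nM) with compound, 15 min RT. Step 2: substrate peptide 500 nM and SAM 20 uM, 2 h RT. Step 3: anti-H3K9me1 antibody and AlphaScreen beads, 10 min, then plate read.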
Sfp PPTase inh: Sfp phosphopantetheinyl transferase inhibition. Q9F4F7. Biochemical Sfp PPTase activity, qHTS. Potency, µM, for the others: largest response in the series, negative = inhibition, usual class: inhibitors. 310,000 compounds, 3.5% hits. AID 1490;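 further: the enzyme is Sfp with the accession as filed and its product quenches rhodamine fluorescence; 0% = enzyme reaction without inhibitor and -100% = no enzyme wells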
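Reaction rates are the 30-min fluorescence difference (ex 525, em 598 nm) in wells containing 15 nM Sfp, 5 uM rhodamine-CoA and 12.5 uM BHQ-2-YbbR at pH 7.6 with 10 mM MgCl2.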
HP1b binding inh: HP1-beta chromodomain-methylated histone interaction inhibition; AID 540317; Potency, µM (highest dose often 114 µM), without a hit: at the highest dose activity change, negative = inhibition, actives largely listed as inhibitors; 390,000 compounds, 0.56% hits; AlphaScreen HP1-beta / biotin-H3K9me3 peptide binding; further: nearly all actives have a fitted effect of over 70% in size
Target sequence (P83916 whole entry, looked up): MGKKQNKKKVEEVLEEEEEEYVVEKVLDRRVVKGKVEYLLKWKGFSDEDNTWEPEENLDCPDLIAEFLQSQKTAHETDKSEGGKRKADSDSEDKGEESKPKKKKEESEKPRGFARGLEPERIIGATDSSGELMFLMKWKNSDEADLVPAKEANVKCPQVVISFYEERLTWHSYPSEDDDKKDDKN
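Compound inhibition of the preformed complex between 50 nM HP1-beta and 50 nM biotinylated H3K9me3 peptide was read by AlphaScreen. Buffer was PBS pH 7.4 with 0.01% Tween-20. Incubations ran 30 min at room temperature, with 10 ug/mL donor/acceptor beads.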
L3MBTL1 inh: inhibitors of human L3MBTL1; Potency, µM (top dose mostly 57.1 µM), for inactives: at the highest dose activity, negative = inhibition, hits mostly inhibitors; AlphaScreen L3MBTL1–H3K9me1 peptide binding; 230,000 compounds, 0.66% hits; further: on the % scale 0 is the no-effect control and ±100 the full control effect; nearly all actives have a fitted effect of over 60% in size
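L3MBTL1 50 nM + b-AHA-H3(1-15)K9me1 75 nM, 30 min RT; compound added, 30 min RT; streptavidin donor/Ni-chelate acceptor beads 10 ug/mL each final, 30 min RT dark; AlphaScreen read.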
JMJD2A Tudor inh: JMJD2A Tudor domain (human) inhibition | O75164 | AlphaScreen JMJD2A-Tudor / H3K4me3 peptide binding | Potency, µM (series often up to 114 µM), for inactives: at the highest dose activity change, negative = inhibition, usual class: inhibitors | 390,000 compounds, 4.4% hits | AID 504339; further: on the % scale 0 is the no-effect control and ±100 the full control effect; nearly all actives have a fitted effect of over 50% in size
BAZ2B block: inhibitors of human BAZ2B bromodomain; Q9UIF8; AlphaScreen BAZ2B-H3K14Ac peptide displacement; Potency, µM (doses to about 114 µM), for inactives: top-dose activity change, negative = inhibition, hits mostly inhibitors; 360,000 compounds, 4.4% hits; AID 504333; further: on the % scale 0 is the no-effect control and ±100 the full control effect; nearly all actives have a fitted effect of over 60% in size
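Multi-concentration screen (max 110 uM) measuring displacement of acetylated histone H3 peptide from BAZ2B by AlphaScreen, using 50 nM protein, 50 nM peptide and 10 ug/mL streptavidin donor plus Ni-chelate acceptor beads.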
Starred values were filed as active, the others as inactive; ? = inconclusive; / = not tested or not shown; ! = not confirmed by another sample; [ ] = remark or other dose. Shown are actives, neighbours in structure and some others; about 12% of the full set was active somewhere. The call rests on the fitted dose curve; in most records, active means well fitted curve in the direction sought with a large enough effect; inconclusive means small, poorly fitted or top-dose-only effect, or another doubt; inactive means no such curve, though single readings can be large; an effect the other way counts as inactive or inconclusive. Potency means the concentration at half of the fitted maximal effect.

SMILES | G9a block | Sfp PPTase inh | HP1b binding inh | L3MBTL1 inh | JMJD2A Tudor inh | BAZ2B block
COC(=O)c1sc(-c2ccccc2)cc1NC(=O)Nc1ccc(F)cc1 | 10%[59 µM] | / | 6% | / | -12% | 5%
COc1ccc(NC(=O)C2(S(=O)(=O)c3ccc(C)cc3)CC2)c(OC)c1 | -4%[59 µM] | / | 34% | / | -9% | -7%
Cc1ccc2ccc(C(Nc3cccc(C(F)(F)F)c3)c3cccnc3)c(O)c2n1 (stereo not given) | 10µM* | 14% | 5% | 6% | ? | -25%
Cc1cc(NC(=O)c2coc(=O)c(Br)c2)ccc1C(C)C | 50µM* | 12% | 29% | -1% | -8% | 13%
O=C(CNCc1ccco1)Nc1ccc(N2CCCCCC2)cc1 | 8.9µM* | -22% | 40µM* | ? | 20µM* | 28µM*
Cc1cc(-c2n[nH]c(=S)n2/N=C/c2ccc(C)o2)n[nH]1 | 7.9µM* | -15% | ? | -2% | 3.2µM* | -29%
Cc1cc(C)c(S(=O)(=O)NCCc2cc3cc(C)c(C)cc3[nH]c2=O)c(C)c1 | 7%[59 µM] | / | 6% | / | -18% | -19%
O=C(c1ccc2c(c1)N(Cc1ccc(F)cc1)C(=O)c1ccccc1S2=O)N1CCC(Cc2ccccc2)CC1 (stereo not given) | ? | / | 21% | / | -18% | -22%
COc1ccccc1NC(=O)c1nc[nH]c1C(=O)Nc1ccccc1OC | 11µM* | 56µM* | ? | 1% | -11% | ?
CCOc1ccc2c(c1)c(=O)c(S(=O)(=O)c1ccc(C)cc1)cn2Cc1ccccc1Cl | -2%[59 µM] | / | 23% | / | -16% | -3%
Cc1cc(C=C2C(=O)CCCC2=O)c(C)n1-c1ccccc1 | 50µM* | 3% | -12% | ? | ? | 50µM*
CC1=CC(=O)C2C(C)(C)CCC[C@@]2(C)[C@@]1(O)CCc1ccoc1 (stereo not given in full) | / | -8% | / | / | / | /
CCOc1ccc(N=Nc2c(N)[nH][nH]c2=O)cc1 | 3.5µM* | -15% | -25% | -10% | 79µM* | ?
CCCC[C@H](NC(C)=O)C(=O)N[C@@H](CCC(=O)O)C(=O)N[C@@H](Cc1cnc[nH]1)C(=O)N[C@H](Cc1ccccc1)C(=O)N[C@@H](CCCN=C(N)N)C(=O)N[C@H](Cc1c[nH]c2ccccc12)C(=O)NCC(N)=O | / | 34% | / | / | / | /
Cc1ccc(-c2nnn(CC(=O)N(Cc3ccc(F)cc3)C(C(=O)NC3CCCC3)c3ccncc3)n2)o1 (stereo not given) | ? | 40µM* | 25% | -3% | -15% | 2%
CCCC1(C(=O)OCC)NC(c2ccc(N(C)C)cc2)C2C(=O)N(c3ccc(F)cc3)C(=O)C21 (stereo not given) | 2.5µM* | 16% | -20% | / | -35% | -38%
COc1cccc(CCNc2ncnc3c2nnn3C)c1 | 11%[59 µM] | / | -7% | / | -13% | -4%
COc1ccc2[nH]c(C(=O)O)c(NS(=O)(=O)c3ccc(C)c(C)c3)c2c1 | 45µM* | 12% | 50% | / | -19% | -33%
CCOc1cc(CNCc2ccccc2)ccc1OCc1ccc(Cl)cc1 | -13%[2.33 µM] | -27% | 72% | / | 0% | 13%
N#Cc1nc(Nc2ccc(Br)cc2)nc(NC2CCCC2)n1 | / | / | / | / | -14% | /
CCOC(=O)N/N=C/c1cc(C)n(-c2cccc3ccccc23)c1C | 4.5µM* | 1% | ? | -3% | -42% | ?
COc1ccccc1C(=O)NNC(=S)NC(=O)c1ccco1 | 28µM* | -6% | 24% | 6% | -29% | 7%
Cc1nn(C)c(C)c1C1Nc2ccccc2C(=O)N1O (stereo not given) | 13µM* | -3% | 50% | 12% | -13%[57.1 µM] | -19%
COc1ccc(N2CCN(C(=O)c3ccccc3N(C)S(=O)(=O)c3ccccc3)CC2)cc1 | 45µM* | 3% | -13% | / | -35% | ?
Cc1cc(Br)ccc1NC(=O)c1cc2c(=O)n(C)c3cc(Cl)ccc3c2s1 | 6%[59 µM] | / | 34% | / | -7% | /
SMILES | G9a block | Sfp PPTase inh | HP1b binding inh | L3MBTL1 inh | JMJD2A Tudor inh | BAZ2B block
O=C(CN1CCCN(S(=O)(=O)c2ccc(F)cc2)CC1)Nc1cccc(F)c1 | 32µM* | -11% | 42% | / | -13% | 0%
COc1ccc(Cl)cc1S(=O)(=O)n1ccnc1C(C)C | 50µM* | 3% | 46% | / | -26% | 1%
C=CCn1c(SCc2nc3ccccc3c(=O)[nH]2)nc2scc(C3CC3)c2c1=O | -3% | 56µM* | 15% | ? | -9% | 8%
COC(=O)C(Cc1ccccc1)NS(=O)(=O)c1cc(Br)ccc1Br (stereo not given) | / | 1% | 39% | / | -5% | /
Cc1ccc(C(C)C)c(OCc2nn(CC(=O)c3ccc(Cl)cc3)c3[n+]2CCCCC3)c1 | -3% | 32µM* | -4% | 3% | -29% | -10%
COc1ccc(C)cc1NC(=O)c1ccc2c(c1)nnn2C1CCCC1 | 7%[59 µM] | / | 37% | / | -5% | -8%
CC(C)(C)C(=O)CSc1ncccn1 | ? | 45µM* | 29% | / | ? | ?
Cn1c(Cn2c3ccccc3c3ccccc32)n[nH]c1=S | 7.9µM* | 12% | 23% | 1% | -10% | -4%
Cc1ccc(S(=O)(=O)NC(=O)c2ccc(Br)o2)cc1 | 35µM*! | 7% | 35% | 9% | -20% | 1%
O=C(Nc1c(C(=O)N2CCN(c3ccccc3)CC2)oc2ccccc12)c1ccccc1F | ? | / | -15% | / | -21% | -18%
COc1ccc2c(c1)CC(NC(=O)Nc1ccc(Br)c(C)c1)CO2 (stereo not given) | -12%[59 µM] | / | 21%[57 µM] | / | -9% | 3%
COc1ccc(N2CCN(C(=O)c3ccc(N(C)S(=O)(=O)c4ccc(OC)cc4)cc3)CC2)cc1 | / | -3% | ? | -1% | 18µM* | ?
